This excerpt belongs to a sample that is enriched for hits.
Pf Dd2 inh: inhibitors of Plasmodium falciparum Dd2 growth. P. falciparum Dd2 growth, SYBR Green, 72 h. Potency, µM (titrated, usually from 28.9 µM), inactives show top-dose activity, negative = inhibition, hits mostly inhibitors. 4.3% of 120,000 active; active means well fitted inhibition curve with a large enough effect;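 further: plate controls were DMSO vehicle for no effect and reference drug for full effect; nearly all actives have a fitted effect of over 65% in size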
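Infected erythrocytes (Dd2, 0.3% parasitemia, 2.5% hematocrit final) are added to compound in RPMI-1640/Albumax II medium, grown 72 h at 37C in low oxygen, then lysed with saponin/Triton-X containing SYBR Green and read by fluorescence.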
Starred values were filed as active, the others as inactive; i = inactive; ! = repeats disagree; [ ] = dose if it differs, or a comment. Potency means the concentration at half of the fitted maximal effect.

SMILES	Pf Dd2 inh
Cc1cccc(N2CCN(C(=O)C3CCN(S(=O)(=O)c4c(C)noc4/C=C/c4ccccc4F)CC3)CC2)c1C	i
CCOC(=O)c1c(C)oc2ncnc(N3CCN(c4cccc(Cl)c4)CC3)c12	2%
CNc1oc(-c2ccc(COc3ccc(C)cc3)o2)nc1C#N	-16%
CC(=O)N(Cc1cccnc1)c1nc2ccc(F)cc2s1	7%
O=C(Nc1cccn2nc(C3CCC3)nc12)c1ccccn1	-25%
CCc1nnc2ccc(NCc3ccccc3)nn12	6.3µM*
CC(=O)c1cc(CC(=O)N[C@@H]2COCC[C@@H]2OCc2ccccc2)cs1	8%
CCOc1ccc(NC(=O)c2c(NCc3ccc(C)o3)sc3c2CCCCC3)cc1	11µM*
O=C(NC1CCN(c2ccccc2)C1=O)c1cccc(Cl)c1 (centres undefined)	-27%
O=C1CCN(Cc2ccncc2F)CCCC(c2nc(-c3cccnc3)no2)CCN1 (centres undefined)	i
COc1ccccc1C(=O)NC1CCN(c2cnn(CC3CC3)c(=O)c2)CC1	i
O=C(NC1CCCC1)C1CCCN(c2nc(-c3ccccc3)nc3c2CCC3)C1 (centres undefined)	-25%
Cc1cccc(NC(c2ccccc2C)c2ccc3ccc(C)nc3c2O)n1 (centres undefined)	5µM*
COc1ccc(-n2c(/C=C\c3ccccc3F)nc3ccccc3c2=O)cc1OC	i
COc1ccc(C(=O)N2CCC3(C2)C(=O)N(Cc2ccccc2)c2ccccc23)cc1 (centres undefined)	i
Cc1noc(C)c1S(=O)(=O)NC1CCc2nn(CC3CC3)c(=O)n2CC1 (centres undefined)	23%
COc1ccc(CN2C(=O)CO[C@H]3CN(Cc4c[nH]c5ccccc45)C[C@H]32)cc1	7.9µM*
CCOC(=O)c1cnc2ccc(OC)cc2c1NCCc1ccc(OC)c(OC)c1	1µM*
COc1ccccc1NC(=O)c1sc2nc(C)c(C(=O)Nc3ccc(C)cc3C)c(-c3ccccc3Cl)c2c1N	5.6µM*
COc1ccc(OC)c(CNC(=O)[C@H]2CCC[C@H]2NC(=O)c2cnc(C)cn2)c1	7%
Cc1ccc2nc(-c3cc(NC(=O)/C=C/c4ccccc4)ccc3Cl)oc2c1	11µM*
COCCc1noc([C@@H]2CN(C3CCCCCC3)C[C@H]2CO)n1	-7%
CC(C)(C)C(=O)N1CCCC2(CN[S+](=O)([O-])c3cccnc3O2)C1 (centres undefined)	2%
CCc1cccc(NC(=O)c2ccc3c(c2)N(CC)C2CCCCCN2C3=O)c1 (centres undefined)	5.6µM*
CCNC(=O)NC[C@H]1O[C@H](Cc2cc(-c3ccccc3)on2)CC[C@@H]1O	1%[44.1 µM]
SMILES	Pf Dd2 inh
CCN(CC)c1cc(C)c2cc(NC(=O)/C=C/c3cc(OC)c(OC)c(OC)c3)ccc2n1	1.1µM*
O=C(NCc1cccs1)c1nc(-c2cccnc2)c2ccccn12	-7%
O=C1COCC2(CN1Cc1cccc(OC(F)(F)F)c1)CN(c1ccccc1F)C2	2.5µM*
COc1cc(OC)cc(C(=O)NC2CCN(c3cc(-c4ccccc4)[nH]n3)CC2)c1	-22%
COc1cc(F)cc(-c2cnc3[nH]cc(CC(=O)N4CCOCC4)c3c2)c1	-35%[44.1 µM]
COc1ccc(C(=O)Nc2ccnn2C2CCN(c3nccc(N)n3)CC2)cc1	-15%
NC(=O)c1ccc(CC2CCN(C(=O)C3CC=CC3)CC2)cc1	-14%
COc1ccc(S(=O)(=O)N2CCc3c(C(=O)Nc4cccc(C)c4)cccc32)cc1	i
C[C@@]1(O)CCN(C(=O)c2cccc(F)c2)C[C@H]1N1CCCC1	3%[5.79 µM]
C#CCOc1ccc(C(=O)N[C@@H]2CN(C3CCN(C)CC3)CCC[C@H]2O)cc1	-11%[44.1 µM]
Cc1cnc(CC2CCN(C(=O)CCc3c[nH]c4ccccc34)C2)n1CC1CC1 (centres undefined)	i
Cc1cccc(Nc2nnc(-c3ccc(C)c(S(=O)(=O)N4CCN(C)CC4)c3)c3ccccc23)c1	10µM*
CCC1CCCCN1C(=O)CSc1nc(-c2ccc(OC)c(OC)c2)cc(C(F)(F)F)n1 (centres undefined)	i
Cc1ccc(C)c(NC(=O)Cn2ccn3nc(-c4ccc(F)cc4)c(CO)c3c2=O)c1	11%
COCCNC(=O)C(NC(=O)c1ccc(F)cc1)C1CCN(C(=O)c2ccccc2F)CC1 (centres undefined)	10%
O=C(C1CCCC1)N1CC2(CCCN2C2COC2)Cc2ccccc21 (centres undefined)	8.9µM*
Cc1ccc(/C=C/c2onc(C)c2S(=O)(=O)N2CCC(C(=O)Nc3cc(C)ccc3C)CC2)cc1	11%
COc1ccc(C2(C(=O)NCCC3CCN(C(=O)Nc4ccc(C)cc4)CC3)CC2)cc1	-3%
Cc1ccc(-n2c(C3CCN(C(=O)c4cccc(C)c4)CC3)n[nH]c2=O)cc1	-2%
COc1cccc(C(=O)N2CCCC(c3nn[nH]n3)C2)c1 (centres undefined)	40%
O=C1NC(C(=O)NCCc2ccccc2)Cn2cccc21 (centres undefined)	i
Cc1cn2nc(C(=O)NCC(C)C)cc2c(N2CCCC2)n1	i
Cc1ccccc1S(=O)(=O)N1CCCC(Cc2noc(-c3cccnc3)n2)C1 (centres undefined)	-12%
CCN1CCCC2(CCN(C(=O)Cn3ccccc3=O)C2)C1=O (centres undefined)	-9%
O=C(CN1C(=O)NC2(CCCCC2)C1=O)N1CCCCCC1	-14%
SMILES	Pf Dd2 inh
Cc1ccc(-c2nnc([C@H]3CCN(C(=O)NC4CCCCC4)C3)o2)cc1	i
CCN1CC2(CCN(C(=O)COC(C)C)CC2)CC(c2ccccc2)C1=O (centres undefined)	5%
O=C(N[C@@H]1COCC[C@@H]1OCc1cscn1)c1ccc2c(c1)CCO2	-7%
CN1CCC(C(=O)N2Cc3ccccc3CC3(CCCN(Cc4cccnc4)C3)C2)CC1 (centres undefined)	8.9µM*
COc1ccc(C(CC(=O)N2CCCC2)c2c[nH]c3ccccc23)cc1 (centres undefined)	-7%
COCC(=O)NC[C@H]1OC[C@@H](NCc2ccc(F)cc2)[C@@H]1O	14µM*
CC(C)CNC(=O)C1Cn2cccc2C(=O)N1Cc1ccccc1 (centres undefined)	i
COc1ccc(N2CCN(S(=O)(=O)c3ccc(-c4ccno4)cc3OC)CC2)cc1	54%
O=C(Nc1ccccc1)Nc1ccc([C@@H](O)[C@H]2COCC(=O)N2Cc2cccnc2)cc1	-22%[44.1 µM]
COc1ccccc1CCN1CCCC(CN(C)C(=O)Cn2cccnc2=O)C1 (centres undefined)	-2%
CCCOc1ccc(CNC(=O)[C@@]23CCCC[C@H]2N(CCOC)C(=O)CC3)cc1	-4%
CCC[C@@H]1CN(c2cc(OC)nc(N)n2)C[C@H]1C(=O)O	-9%
O=c1n(-c2ccc(F)cc2F)nc2n1CCN(Cc1cccc3ccccc13)C2	i
Cc1ccc(C(=O)N(CC(C)C)CC2CN(C(=O)c3ccc4c(c3)OCO4)CCO2)cc1 (centres undefined)	i
O=C(NCc1nnc2cc(-c3nc(C4CC4)no3)ccn12)c1ccccc1F	i
CCc1ccccc1NC(=O)c1c(NC(=O)c2ccccc2)sc2c1CCCC2	42%
COc1ccc(CN2C(=O)[C@@H]3C[C@@H](O)CN3C3(CNC3)C2=O)cc1	12%[44.1 µM]
